Tested on: Pectobacterium parmentieri SCC3193
Test: DuctApe activity index (growth/respiration on compound as sole nutrient source, blank-subtracted) (activity index (0-3)); higher = stronger utilization of the compound, active = 3 or more
Conditions: nutrient role (plate category): nitrogen
Experimental: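 Biolog Phenotype Microarray plates PM1, PM2A (carbon), PM3 (nitrogen) and PM4 (phosphorus/sulfur) inoculated with P. parmentieri SCC3193 in M9-C minimal salts medium with Biolog dye A, and read in the OmniLog for 46 h. Each well was tested in triplicate and the experiment was run twice. DuctApe computed a blank-subtracted activity index (AV, 0-3) from the mean curves; growth is positive at AV >= 3 and negative at AV <= 2.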

DuctApe activity index, inactive:
CCCCN [N-Butylamine] 0, NC=O [Formamide] 0, NCC(=O)N[C@@H](CC(N)=O)C(=O)O 1, NCCCCCC(=O)O [e-Amino-N-Caproic acid] 0, NC(=O)NCCC[C@H](N)C(=O)O [L-Citrulline] 0, O=C1NC(=O)C(=O)N1 [Parabanic acid] 0, NCCCC[C@@H](N)C(=O)O [D-Lysine] 0, C[C@H](N)C(=O)N[C@H](C(=O)O)[C@@H](C)O 0, CSCC[C@H](N)C(=O)N[C@@H](C)C(=O)O 0

Same assay, conditions: nutrient role (plate category): phosphate & sulphur

DuctApe activity index, inactive:
NCCS(=O)(=O)O [Taurine] 1, N[C@@H](CCC(=O)N[C@@H](CS)C(=O)NCC(=O)O)C(=O)O [Glutathione] 1, O=P1(O)OP(=O)(O)OP(=O)(O)O1 [Trimetaphosphate] 2, NC(=O)OP(=O)(O)O [Carbamyl Phosphate] 1, CS(=O)(=O)CC[C@H](N)C(=O)O [L-Methionine Sulfone] 0, O=P(O)(O)O[C@H]1[C@H](OP(=O)(O)O)[C@@H](OP(=O)(O)O)[C@H](OP(=O)(O)O)[C@@H](OP(=O)(O)O)[C@H]1OP(=O)(O)O [Inositol Hexaphosphate] 0, O=S(O)(O)=S [Thiosulfate] 0, CS(=O)(=O)O [Methane Sulfonic acid] 0

Source: the supplement of paper PMC6518042
